# In PubChem BioAssay (Tox21):
# Unmarked numbers belong to inactive results. Inconclusive results are not listed. Entries that show only a call come without a potency. The source made the active and inactive calls. Unless noted, the call rests on the fitted dose curve; in most records, active means well fitted curve in the direction sought with a large enough effect in the repeat runs; inconclusive means weak or mixed curves; inactive means flat fitted curve, though single readings scatter.
# Experiments:
# [1] = qHTS assay to test for compound auto fluorescence at 535 nm (green) in HEK293 cells (AID 720680)
# [2] = qHTS assay to test for compound auto fluorescence at 535 nm (green) in HEK293 cell free culture (AID 720682)
# Summary of the method: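 Compounds were pin-transferred into cell-free DMEM with 10% FBS, and green fluorescence was read at excitation 485 nm and emission 535 nm. Intensities were expressed as fluorescein-equivalent values.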
# [3] = qHTS assay to test for compound auto fluorescence at 590 nm (red) in HEK293 cell free culture (AID 720683)
# Summary of the method: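 Tox21 10K library compounds were pinned into cell-free DMEM with 10% FBS and fluorescence was read at excitation 540 nm. Activity is expressed as Rose Bengal sodium equivalency.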
# [4] = qHTS assay to test for compound auto fluorescence at 590 nm (red) in HepG2 cell free culture (AID 720684)
# Summary of the method: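 Red fluorescence (540 nm excitation, 590 nm emission) was measured after compound transfer into cell-free MEM supplemented with 10% FBS. Values are equivalencies against Rose Bengal sodium.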
# [5] = qHTS assay to test for compound auto fluorescence at 460 nm (blue) in HepG2 cell free culture (AID 720685); further: potency means the concentration at half of the fitted maximal effect
# Summary of the method: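 Compound (23 nL) or DMSO pinned into cell-free MEM with 10% FBS; blue fluorescence read at 405/460 nm excitation/emission, expressed as auto-fluorescence equivalency to triamterene.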
# [6] = qHTS assay to test for compound auto fluorescence at 535 nm (green) in HepG2 cell free culture (AID 720686)
# [7] = qHTS assay to test for compound auto fluorescence at 460 nm (blue) in HEK293 cell free culture (AID 720681)
# Summary of the method: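 Test compounds were pinned into cell-free culture medium (DMEM with 10% FBS) and fluorescence was read directly at Ex/Em 405/460 nm. Signals were expressed as fluorescence equivalents of triamterene, with DMSO vehicle as control.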
# [8] = qHTS assay to test for compound auto fluorescence at 460 nm (blue) in HepG2 cells (AID 720687)
# Summary of the method: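 Cells (2,000/well in MEM with 10% FBS) attached overnight at 37 C, then were exposed to compound or DMSO for 1 hr at 37 C, 5% CO2. Fluorescence read at Ex/Em 405/460 nm, expressed as triamterene-equivalent signal.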
# [9] = target: Glucocorticoid receptor (Homo sapiens) (UniProt P04150); assay: qHTS assay to identify small molecule agonists of the glucocorticoid receptor (GR) signaling pathway (AID 720691; active means well fitted activation curve with a large enough effect in the signal ratio in the repeat runs, not every such curve was filed as active; the % refers to the signal ratio)
# Glucocorticoid receptor (Homo sapiens), sequence (P04150 whole entry, looked up): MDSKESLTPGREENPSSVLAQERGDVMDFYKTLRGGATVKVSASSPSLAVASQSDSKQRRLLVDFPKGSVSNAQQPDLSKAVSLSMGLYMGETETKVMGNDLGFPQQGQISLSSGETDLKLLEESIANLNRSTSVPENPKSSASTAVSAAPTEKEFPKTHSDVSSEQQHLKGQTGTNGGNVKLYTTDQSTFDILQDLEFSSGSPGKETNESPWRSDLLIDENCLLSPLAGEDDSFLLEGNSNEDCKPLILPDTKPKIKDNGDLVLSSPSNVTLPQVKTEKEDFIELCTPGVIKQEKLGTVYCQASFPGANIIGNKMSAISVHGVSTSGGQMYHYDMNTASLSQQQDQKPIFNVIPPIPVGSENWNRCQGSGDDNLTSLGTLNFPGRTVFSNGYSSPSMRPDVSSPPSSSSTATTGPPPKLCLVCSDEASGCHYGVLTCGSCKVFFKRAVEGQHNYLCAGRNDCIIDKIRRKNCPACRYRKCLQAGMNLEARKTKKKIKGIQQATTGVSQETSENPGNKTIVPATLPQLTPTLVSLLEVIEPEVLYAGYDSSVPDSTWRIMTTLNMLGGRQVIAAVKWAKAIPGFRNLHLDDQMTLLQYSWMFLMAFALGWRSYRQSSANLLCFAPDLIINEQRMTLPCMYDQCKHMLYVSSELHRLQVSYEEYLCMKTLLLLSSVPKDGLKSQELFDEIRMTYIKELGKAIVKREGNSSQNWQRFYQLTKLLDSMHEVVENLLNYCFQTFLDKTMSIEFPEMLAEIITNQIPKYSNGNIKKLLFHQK
# Summary of the method: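 Fluorescence intensity from LiveBLAzer B/G FRET substrate (2 h, room temperature) reports beta-lactamase expression driven by the glucocorticoid response element in GR-bla HeLa cells after 18 h compound exposure at 37 C.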
# [10] = target: Glucocorticoid receptor (Homo sapiens) (UniProt P04150); assay: qHTS assay to identify small molecule antagonists of the glucocorticoid receptor (GR) signaling pathway (AID 720692; active means well fitted inhibition curve with a large enough effect in the signal ratio in the repeat runs, not every such curve was filed as active; the % refers to the signal ratio; further: potency means the concentration at half of the fitted maximal effect)
# Summary of the method: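 HeLa GR-bla cells; cmpd + dex 5 nM final, 18 h 37 C; LiveBLAzer B/G FRET substrate 2 h RT; fluorescence intensity read. Antagonist mode, qHTS.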
# Tags describe the fitted curve by direction and shape or compound fluorescence and quenching.
smiles,measurement,setting,value
c1ccc2cc3c(cc2c1)-c1cccc2cccc-3c12,outcome,[1],inactive
same,outcome,[2],inactive
same,outcome,[3],inactive
same,outcome,[4],inactive
same,Potency,[5],1410 nM [fluorescent] (active)
same,outcome,[6],inactive
N#CCCC(Br)(C#N)CBr (stereo not drawn),outcome,[1],inactive
same,Potency,[7],inactive
same,outcome,[2],inactive
same,outcome,[4],inactive
same,Potency,[5],inactive
same,outcome,[6],inactive
same,Potency,[8],inactive
same,Potency,[9],inactive
C=CCC1=C(C)C(OC(=O)C2C(C=C(C)C)C2(C)C)CC1=O (stereo not drawn),outcome,[1],inactive
same,Potency,[7],inactive
same,outcome,[2],inactive
same,outcome,[4],inactive
same,Potency,[5],inactive
same,outcome,[6],inactive
same,Potency,[8],inactive
same,Potency,[9],inactive
CN(C)CCc1c[nH]c2ccc(O)cc12,outcome,[1],inactive
same,Potency,[7],inactive
same,outcome,[2],inactive
same,outcome,[4],inactive
same,Potency,[5],inactive
same,outcome,[6],inactive
same,Potency,[8],inactive
same,Potency,[9],inactive
S=C(SSC(=S)N1CCCCC1)N1CCCCC1,outcome,[1],inactive
same,Potency,[7],inactive
same,outcome,[2],inactive
same,outcome,[3],inactive
same,outcome,[4],inactive
same,Potency,[5],inactive
same,outcome,[6],inactive
same,Potency,[8],inactive
same,Potency,[10],inactive
Nc1ccccc1C(=O)Oc1ccc2ccccc2c1,outcome,[1],inactive
same,Potency,[7],inactive
same,outcome,[2],inactive
same,outcome,[4],inactive
same,Potency,[5],inactive
same,outcome,[6],inactive
same,Potency,[8],inactive
same,Potency,[9],inactive
same,Potency,[10],inactive
Cc1ccc(OP(=O)(Oc2ccccc2)Oc2ccccc2)cc1,outcome,[1],inactive
same,Potency,[7],inactive
same,outcome,[2],inactive
same,outcome,[4],inactive
same,Potency,[5],inactive
same,outcome,[6],inactive
same,Potency,[8],inactive
Clc1ccc(CCC(Cn2ccnc2)Sc2c(Cl)cccc2Cl)cc1 (stereo not drawn),"fluorescence, % of fluorescein",[1],0.0661% [at 18.6 µM]
same,"fluorescence, % of fluorescent control",[7],0.052% [at 18.6 µM]
same,activity change,[2],-0.055% [at 18.6 µM]
same,"fluorescence, % of Rose Bengal",[4],0.657% [at 18.6 µM]
same,"fluorescence, % of fluorescent control",[5],0.0259% [at 18.6 µM]
same,"fluorescence, % of fluorescein control",[6],0.0716% [at 18.6 µM]
same,"fluorescence, % of fluorescent control",[8],-0.0565% [at 18.6 µM]
same,Potency,[10],inactive
CSCCCN=C=S,outcome,[1],inactive
same,outcome,[2],inactive
same,outcome,[4],inactive
same,Potency,[5],inactive
same,outcome,[6],inactive
same,Potency,[8],inactive
same,Potency,[9],inactive
C[C@H]1O[C@@H](O[C@H]2[C@@H](O)C[C@H](O[C@H]3[C@@H](O)C[C@H](O[C@H]4CC[C@@]5(C)[C@H](CC[C@@H]6[C@@H]5CC[C@]5(C)[C@@H](C7=CC(=O)OC7)CC[C@]65O)C4)O[C@@H]3C)O[C@@H]2C)C[C@H](O)[C@@H]1O,outcome,[1],inactive
same,outcome,[2],inactive
same,outcome,[3],inactive
same,outcome,[4],inactive
same,Potency,[5],inactive
same,outcome,[6],inactive
same,Potency,[8],inactive
same,Potency,[9],inactive
same,Potency,[10],425 nM (active)
C[C@]12CC[C@H]3[C@@H](CCC4=CC(=O)CC[C@@]43C)[C@@H]1CC[C@@H]2O,outcome,[1],inactive
same,outcome,[2],inactive
same,outcome,[4],inactive
same,Potency,[5],inactive
same,outcome,[6],inactive
same,Potency,[8],inactive
same,Potency,[9],inactive
same,Potency,[10],2440 nM (active)
Cc1cc(C)cc(OP(=O)(Oc2cc(C)cc(C)c2)Oc2cc(C)cc(C)c2)c1,outcome,[1],inactive
same,outcome,[2],inactive
same,outcome,[3],inactive
same,outcome,[4],inactive
same,Potency,[5],inactive
same,outcome,[6],inactive
same,Potency,[8],inactive
same,Potency,[9],inactive
CCCSP(=O)(OCC)SCCC,outcome,[1],inactive
same,outcome,[2],inactive
same,outcome,[3],inactive
same,outcome,[4],inactive
same,Potency,[5],inactive
same,outcome,[6],inactive
same,Potency,[8],inactive
same,Potency,[9],inactive
CCOc1cc(C(C)(C)C)ccc1C1COC(c2c(F)cccc2F)=N1 (stereo not drawn),outcome,[1],inactive
same,outcome,[2],inactive
same,outcome,[3],inactive
same,outcome,[4],inactive
same,Potency,[5],inactive
same,outcome,[6],inactive
same,Potency,[8],inactive
O=C(O)COc1nc(Cl)c(Cl)cc1Cl,outcome,[1],inactive
same,outcome,[2],inactive
same,outcome,[3],inactive
same,outcome,[4],inactive
same,Potency,[5],inactive
same,outcome,[6],inactive
same,Potency,[8],inactive
same,Potency,[9],inactive
CC(C)Oc1cccc(NC(=O)c2ccccc2C(F)(F)F)c1,outcome,[1],inactive
same,outcome,[2],inactive
same,outcome,[4],inactive
same,Potency,[5],inactive
same,outcome,[6],inactive
same,Potency,[8],inactive
same,Potency,[9],inactive
COP(=O)(OC)SCn1c(=O)oc2cc(Cl)cnc21,outcome,[1],inactive
same,outcome,[2],inactive
same,outcome,[3],inactive
same,outcome,[4],inactive
same,Potency,[5],inactive
same,outcome,[6],inactive
same,Potency,[8],inactive
same,Potency,[9],inactive
N#C/C=C/C#N,outcome,[1],inactive
same,outcome,[2],inactive
same,outcome,[4],inactive
same,Potency,[5],inactive
same,outcome,[6],inactive
same,Potency,[8],inactive
same,Potency,[9],inactive
COP(=S)(OC)Oc1cc(Cl)c(Br)cc1Cl,outcome,[1],inactive
same,outcome,[2],inactive
same,outcome,[4],inactive
same,Potency,[5],inactive
same,outcome,[6],inactive
same,Potency,[8],inactive
Fc1ccc(Oc2ccnc3cc(Cl)cc(Cl)c23)cc1,outcome,[1],inactive
same,outcome,[2],inactive
same,outcome,[3],inactive
same,outcome,[4],inactive
same,Potency,[5],inactive
same,outcome,[6],inactive
same,Potency,[8],inactive
same,Potency,[9],inactive
CC(=O)/C=C/c1ccc2c(c1)OCO2,outcome,[1],inactive
same,outcome,[2],inactive
same,outcome,[3],inactive
same,outcome,[4],inactive
same,Potency,[5],inactive
same,outcome,[6],inactive
same,Potency,[8],inactive
same,Potency,[9],inactive
BrCBr,outcome,[1],inactive
same,outcome,[2],inactive
same,outcome,[3],inactive
same,outcome,[4],inactive
same,Potency,[5],inactive
same,outcome,[6],inactive
same,Potency,[8],inactive
same,Potency,[9],inactive
CC1(C)CC/C(=C/c2ccc(Cl)cc2)C1(O)Cn1cncn1 (stereo not drawn),outcome,[1],inactive
same,outcome,[2],inactive
same,outcome,[3],inactive
same,outcome,[4],inactive
same,Potency,[5],inactive
same,outcome,[6],inactive
same,Potency,[8],inactive
same,Potency,[9],inactive
